Each sequence was assayed on VDR:RXRa (NR concentration 270 nM, RXRa partner concentration 90 nM) (assay: PBM binding z-score (relative to random genomic background probes); higher = stronger binding; sequences stand for … in GC…GCGATTGACAGCGTAGAATGAAGG).
Procedure: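 Protein-binding microarray (Agilent 4x180K custom design, double-stranded 60-nt probes: 5' GC cap, 34-nt variable region, 24-nt constant primer region; full probe sequence given). Purified or IVT nuclear receptor:RXRα heterodimers (3:1 NR:RXRα, mostly 270:90 nM) or homodimers were incubated for 1 h in PBS with 2% milk and no ligand, then detected with Alexa488 antibodies. Fluorescence from o1-orientation probes (~5 replicates averaged) was converted to z-scores against 500 random hg19 background probes. Variable regions are seed direct-repeat (DR0–DR5) sites, all their single-nucleotide variants and half-site ablations.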
TAGCCTAGATCAGATCGGGCCAGTATACGCTATA showed a PBM binding z-score of -0.89.
In the case of CGAACTAGGTCATAGACAGGACAGTGAATAGTAA, the PBM binding z-score was 1.78.
Work on GCTATTAGTAGAAAGGGCAACCGAATGATTCTCG yielded a PBM binding z-score of 0.11.
AGAATGAGGTTATTAAAATCAGGGAATTGCGGTC was tested, and the PBM binding z-score was 0.984.
For GAGACTGGGGCAAAGCAGGTTACCATAAGGTTGG, the PBM binding z-score was 0.398.
For GATACAGGGTCAGCTAGAGGCCACAGTATGGAAA, the PBM binding z-score was 3.76.
AGAAAGAGGTTATTAAGATCAGGGAATTGCGGTC gave a PBM binding z-score of 2.57.
CCTAGCAGACCAGGGTCACTCAAGCATTTCGCTT was tested, and the PBM binding z-score was 2.69.
For ATATGTAGGTTACATCCGGTTCATTCAGGCTATG, the PBM binding z-score was 4.76.
ATCTCTAGGTAAAGTTCAGTGTAAGATCGATAGA gave a PBM binding z-score of 2.12.
Sequence AGAACGAGGGCACGCTGAGTCGATAGCAGAGTAG has a PBM binding z-score of 0.908.
CTTCCAAGGTCAATGCTAGGTCAGTGAAAGCATT showed a PBM binding z-score of 4.72.
TCACATAGGTAAATGCTAGGTGAAAGTCCGATCT was tested, and the PBM binding z-score was 0.334.
In the case of TCTCGGAGGACACGAAGGTCAGAGCTTTCCAGAG, the PBM binding z-score was 2.3.
For CCAGACAGGTGAGAAGGTAACACAGCCTCGATTA, the PBM binding z-score was 0.086.
For ACTAGCAGGCCAAGGGTCACTCAGGATTAGTCCG, the PBM binding z-score was 3.03.
ATATGTAGGTTATCGGGTCACTCAGTTTGCGCAT showed a PBM binding z-score of 5.
Sequence TCGAGTAGGTTACCAATGGGGTATTCAGCTTTCT has a PBM binding z-score of 0.0284.
ACTTACGGGTCAACGAGGGTATAGCACGCGTATA gave a PBM binding z-score of 7.1.
With GCTTACGGGTAAAAGGTTATAGCATGAATAGAAT the PBM binding z-score was 1.57.
With CGAACTAGGTCATTCAGGACAGTGAATACATTGA the PBM binding z-score was 4.46.
GATACAGGGTCAGCTAGAAGCCAGAGTATGGAAA was tested, and the PBM binding z-score was 2.11.
Work on CCAGACAGGTGAAAGGTAAATCAGTCTGGTACGC yielded a PBM binding z-score of 0.701.
TCTTGTAGAGCAATAGAGGTTAAGAAAGTGCGCT gave a PBM binding z-score of 1.18.
For TAGCCTAGGTAATGCGGGCCAGTATAGTGTCGGC, the PBM binding z-score was -0.839.
Work on TCATATAGGTAAAAGGTGAAAGTGGGTGTGGTAA yielded a PBM binding z-score of 2.
With TCATATAGGTGAACAGGTGAAAGTCCGTAAGTTA the PBM binding z-score was 1.19.
Sequence TCATATAGGTAAATGCTACGTGAAAGTCCGATCT has a PBM binding z-score of 0.947.
CATACAGGGTCAGCTAGGGCAGAGTAGGGACGGC was tested, and the PBM binding z-score was 4.55.
In the case of ACTAGTTGGTCATCTGAGGTCACACACAATTCGG, the PBM binding z-score was 5.04.
ACTTACGGGTCAACGAGGTTATTGCACGCGTATA was tested, and the PBM binding z-score was 8.05.
GCAGACAGGTGAAACACAGGTAACTCAGGGTGGC was tested, and the PBM binding z-score was -0.244.
With GGAACGAGGGCAAGTTGATCGCAGAGTTTGATGG the PBM binding z-score was 0.673.
AGAACGAGGGCCCGCTGAGTTGATAGCAGAGTAG showed a PBM binding z-score of -1.03.
With AAAATGAGGTTACCAAAGATCAGGGAAACGCTTG the PBM binding z-score was 1.94.
Work on TCACACAGGTGAAGGTAACTCAGGTACGCAGTCG yielded a PBM binding z-score of 0.751.
ATATGTAGATTACATCCGGGTCATTCAGGCTATG was tested, and the PBM binding z-score was 3.34.
CCGAGTGGGGCAAAGGTTACCATACTCAGTACGA showed a PBM binding z-score of 1.49.
ATCTCTAGCTAACAAGTTCAGTGAAAGAGAGGAC gave a PBM binding z-score of 1.64.
For CCTTACGGGTCACGAGTTTATAGCACGACGAGCG, the PBM binding z-score was 5.73.

— the supplement of paper PMC6555819
